Screening data: PubChem BioAssay, Johns Hopkins Ion Channel Center
Compounds with a hit are over-represented: about 1.6% of the library has one in this group of screens.
KCNQ2 inh: KCNQ2 (rat) channel inhibition; O88943; CHO-K1 KCNQ2, FluxOR thallium flux, 20 min; stronger effect = lower value; B-score at 10 µM; 310,000 tested, 1.1% active; AID 2156;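 active means fluorescence ratio B-score at most minus 3 library SDs, with starting brightness B-score within 2 library SDs, cut at about -5.5 in these data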
Target sequence (O88943 whole entry, looked up): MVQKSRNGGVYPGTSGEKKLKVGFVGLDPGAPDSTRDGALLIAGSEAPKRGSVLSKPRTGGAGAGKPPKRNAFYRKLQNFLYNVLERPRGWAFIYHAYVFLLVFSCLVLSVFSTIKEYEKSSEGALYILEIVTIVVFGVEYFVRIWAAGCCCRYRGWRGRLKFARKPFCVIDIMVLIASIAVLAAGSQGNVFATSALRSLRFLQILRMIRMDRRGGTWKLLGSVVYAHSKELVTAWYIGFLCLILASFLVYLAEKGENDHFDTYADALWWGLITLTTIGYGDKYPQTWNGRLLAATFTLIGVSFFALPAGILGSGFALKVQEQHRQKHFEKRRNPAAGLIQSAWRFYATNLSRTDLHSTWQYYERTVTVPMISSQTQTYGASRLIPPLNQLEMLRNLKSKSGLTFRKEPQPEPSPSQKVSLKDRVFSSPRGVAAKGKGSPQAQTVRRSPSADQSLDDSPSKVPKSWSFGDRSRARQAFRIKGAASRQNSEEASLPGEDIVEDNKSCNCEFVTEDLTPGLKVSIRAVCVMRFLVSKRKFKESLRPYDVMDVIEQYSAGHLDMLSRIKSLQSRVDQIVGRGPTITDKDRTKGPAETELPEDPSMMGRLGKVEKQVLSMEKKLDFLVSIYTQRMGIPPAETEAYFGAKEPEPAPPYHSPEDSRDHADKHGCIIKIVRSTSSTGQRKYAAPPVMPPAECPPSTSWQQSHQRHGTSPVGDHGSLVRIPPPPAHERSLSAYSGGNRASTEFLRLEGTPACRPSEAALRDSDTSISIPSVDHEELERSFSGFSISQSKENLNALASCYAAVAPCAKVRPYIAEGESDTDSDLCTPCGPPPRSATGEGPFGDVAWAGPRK
KCNQ2 pot: potentiators of rat KCNQ2 potassium channel. O88943. CHO-K1 KCNQ2, FluxOR thallium flux fluorescence; stronger effect = higher value. B-score at 10 µM. 310,000 tested, 0.54% active. AID 2239;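 active means fluorescence ratio B-score at least 3 SD of library B-scores, with initial fluorescence B-score within 3 of them, cut at about 5.3 in these data; same plate scores as AID 2156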;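 further: B-score of peak minus minimum over baseline fluorescence ratio after K+ and Tl+ stimulus; positive B-score means potentiation of KCNQ2 with more thallium influx and brighter signal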
Starred values were filed as active, the others as inactive; i = inactive; . = no result shown.

SMILES	KCNQ2 inh	KCNQ2 pot
O=C(Nc1ccccc1)C1=C[C@H](c2csc3ccccc23)C[C@H](OCc2ccc(CO)cc2)O1	-5.7*	-5.7
Cc1ccccc1-n1nc2c(c1NC(=O)c1ccc(Br)o1)CSC2	-5.9*	-5.9
Oc1ccccc1/C=N/NC(=S)NC1CC2C=CC1C2 (stereo not given)	i	1.4
COc1cccc(C(C(=O)NC2CCCC2)N(C(=O)c2csnn2)C2CC2)c1 (stereo not given)	i	1.7
COC(=O)/N=C/c1c(NCc2ccccc2)nc2c(C)cccn2c1=O	i	.
Cc1cccc(N(C)S(=O)(=O)c2ccc(-c3cnc(C4CC4)o3)cc2)c1	-9.9*	-9.9
Cc1cc(-c2n[nH]c(=S)n2/N=C/C(Cl)=C/c2ccccc2)n[nH]1	i	.
Cc1cccc(N2CCN(C(=O)CCC(=O)N3CC(C)Oc4ccccc43)CC2)c1C (stereo not given)	-5.9*	-5.9
CNCc1c(C)nn(-c2ccccc2)c1C	i	10*
Cc1csc2nc(CNC(=O)c3cccc(C(F)(F)F)c3)cn12	-6.2*	-6.2
Cc1cc(C)cc(C(=O)O/N=C(\N)c2ccc(Br)cc2)c1	-6.8*	-6.8
Cn1c(SCC(=O)Nc2cccc(S(=O)(=O)NC3=NCCCCC3)c2)nnc1-c1ccccc1	i	0.06
COc1cccc(C(=O)N/N=c2\sc3ccccc3n2C)c1	i	2.1
N#C/C(=C\c1ccc(F)c(Br)c1)C(=O)NC1CC1	i	.
CC(C)(C)c1ccc(C(=O)Nc2ccc(O)c3c(=O)cc(-c4ccccc4Cl)oc23)cc1	-7*	-7
CCN(CC)CCSc1nnc2c3cc(C)ccc3n(Cc3ccccc3)c2n1	i	0.15
O=C(Nc1ccccc1C(=O)N/N=C/c1ccncc1)c1ccccc1	i	.
COc1cc(CNCCc2c[nH]c3ccccc23)cc(Cl)c1OCC(N)=O	i	1.9
O=C(Nc1nc2ccccc2s1)C1CCCN1S(=O)(=O)c1ccc(Cl)cc1 (stereo not given)	-5.6*	-5.6
COc1cccc(-c2nn(-c3ccccc3)cc2C(=O)n2nnc3ccccc32)c1	-6.4*	-6.4
Cc1ccccc1C(=O)O/N=C/c1c(N2CCOCC2)n(C)c2ccccc12	-7.6*	-7.6
CCCCNC(=O)CNC(=S)N(Cc1ccccc1F)C1CCCCC1	-6.8*	-6.8
Cc1ccc2c(c1)-c1c(cnn1CC(=O)O)CO2	i	.
COC(=O)c1ccc(CC(=O)c2ccc(O)cc2O)o1	-5.8*	-5.8
CCN1CCN(S(=O)(=O)c2ccc(Cl)c(C(=O)Nc3ccccc3N3CCCC3)c2)CC1	i	.
SMILES	KCNQ2 inh	KCNQ2 pot
CCS(=O)(=O)c1ccc2oc(SCC(=O)Nc3ccc(OC)cc3OC)nc2c1	i	0.67
CC(C)(C)C(=O)c1no[n+]([O-])c1/C(=N/O)C(C)(C)C	-7*	-7
CN(C)CCCNC(=O)c1cc(C(=O)c2cccc(Cl)c2Cl)c[nH]1	i	.
O=C(c1sc2ccccc2c1Cl)N1CCN(c2ccc(F)cc2)CC1	-6.6*	-6.6
CCOc1ccc(NC(C)c2cc(Cl)ccc2O)cc1 (stereo not given)	i	4.5
CCCCc1ccc(NC(=O)N2CCNC(=O)C2CC(=O)Nc2ccsc2C(=O)OC)cc1 (stereo not given)	i	.
Cc1nc(NCCc2cnc[nH]2)c2oc3ccccc3c2n1	i	0.94
CCOC(=O)c1c(NC(=O)c2ccccc2N(C)S(=O)(=O)c2ccccc2)sc2c1CCCC2	i	.
O=C(/C=C/c1ccc(Cl)cc1)N1CCN(c2c(Cl)cccc2[N+](=O)[O-])CC1	i	.
O=C(COc1ccc(Br)cc1)NC1CC1	i	0.88
CCCc1nnc(SCC(=O)Nc2cccc(Cl)c2Cl)o1	i	.
COc1ccc(-c2n(Cc3ccccc3)c3ccccc3[n+]2Cc2ccccc2)cc1	-6*	-6
COc1ccc(CC(=O)NNC(=O)c2ccc(NC(C)=O)cc2)cc1	i	0.3
CCCCNCc1cc2ccccc2o1	i	.
COc1ccc(N2CCN(c3nc4ccccc4n3CC(=O)c3ccccc3)CC2)cc1	-6.3*	-6.3
Cc1cc(=O)[nH]c2ccc(Cl)cc12	i	0.91
COCCSc1ccccc1C(=O)Nc1nnc(COC)s1	i	.
CCCCCCOc1ccc(/C(C)=N/NC2=NCCN2)cc1[N+](=O)[O-]	i	0.72
C=CCNc1nc(Cl)nc(Nc2cc(Cl)ccc2OC)n1	i	0.51
COc1ccccc1OCC(=O)NCCSCc1ccc(Cl)cc1	-5.6*	-5.6
Cn1nc([N+](=O)[O-])nc1Oc1ccc(C(C)(C)C)cc1	i	1.2
CCOc1ccc(-c2nc(CSCC(=O)NC3CC3)c(C)o2)cc1	i	0.64
COc1ccc(OC)c(N(CC(=O)NN=C2CCN(C)CC2)S(=O)(=O)c2ccccc2)c1	i	.
O=C(CNc1ccccc1Cl)N/N=C1\CCCc2ccccc21	i	.
Cc1c(CCOC(=O)c2ccccc2)sc[n+]1Cc1ccccc1	i	.
SMILES	KCNQ2 inh	KCNQ2 pot
Cc1ccc(NC(=O)c2ccc3c(SCC(=O)O)c4c(nc3c2)CCCC4)c(Br)c1	i	1.4
N#CCCN/N=C(/Cc1nc2ccccc2[nH]1)c1ccc(Cl)cc1	-10*	-10
Clc1ccc(CCNc2ncnc3c2nnn3Cc2ccccc2)cc1	i	.
CC(C)N(CCc1ccncc1)C(=S)Nc1cccc(Cl)c1	i	.
Cc1ccc(-n2ncc(C(=O)Nc3cc(Cl)ccc3Cl)c2C2CCNCC2)cc1	i	.
O=C(NCCCN1CCCC1=O)c1cc(-c2ccc3c(c2)OCO3)nc2ccccc12	i	.
CCOC(=O)C1CCCN(S(=O)(=O)c2ccc3c(c2)N(C)C(=O)CC(=O)N3C)C1 (stereo not given)	i	0.03
COc1ccc(NC(=S)NNc2ccc(C(=O)O)cc2)cc1	i	.
CCc1noc(C)c1C(=O)Nc1ccc(Cl)c(S(=O)(=O)N2CCCCC2)c1	i	1.4
CC1CCc2c(nc3ncnn3c2N2CCN(c3ccccc3)CC2)C1 (stereo not given)	i	1.3
CCC(=O)N1CCN=C1SCc1cccc(F)c1	i	.
COC(=O)C1=C(C)N(c2cccc(C)c2)C(=O)/C1=C\c1cccs1	-6.7*	-6.7
Cc1ccc2oc(-c3cc(NC(=O)c4ncn[nH]4)ccc3O)nc2c1	i	0.38
C/C(=N\NC(=O)c1ccoc1C)c1cccc2ccccc12	i	12*
O=C(/C=C/c1cccc(Br)c1)N1CCN(c2ccccn2)CC1	-7.6*	-7.6
O=C(c1cc([N+](=O)[O-])ccc1Cl)N1CCN(c2ccc([N+](=O)[O-])cc2)CC1	-6.9*	-6.9
CC12CCC(=O)N1C(C(=O)Nc1cc(C(F)(F)F)ccc1N1CCOCC1)CS2 (stereo not given)	i	.
Cc1nn(Cc2ccccc2)c(Cl)c1C(=O)OCc1nnc(-c2ccccc2)o1	i	0.79
C=C1CCN([C@H](C(=O)NCc2ccc(OC)cc2)C(C)C)S(=O)(=O)c2ccccc21	i	.
COc1ccc(Nc2nc(Nc3ccc(OC)cc3OC)nc(N3CCN(C)CC3)n2)c(OC)c1	i	.
O=C(COC(=O)c1ccccn1)Nc1cccnc1Cl	i	.
COc1cc2nc(Nc3ccc(C)c(C)c3)nc(N)c2cc1OC	i	.
O=C(O)c1cc(-c2cccs2)nn1-c1ccccc1	i	.
COc1ccc(C(=O)NC(=S)N2CCNC(=O)C2)cc1Br	i	1.3
